Values joined by “and” are separate entries in the source; they are usually repeats but may differ in a detail not shown here. Equal values may be shown once. Records with an inconclusive call do not appear. Active and inactive are the calls of the source. Unless noted, the call rests on the fitted dose curve.

The text below walks through data of PubChem BioAssay (NCATS).

Assay [1] deals with Glucocorticoid receptor (Homo sapiens) (UniProt P04150). The experiment in a line: qHTS assay for small molecule agonists of glucocorticoid receptor signaling (AID 588532; active means well fitted curve in the direction sought with a large enough effect in the signal ratio, with a control signal flat; the % refers to the signal ratio;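 further: 100% = dexamethasone at 0.1 µM and 0% = DMSO only wells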). The note with it: HeLa MMTV-bla, beta-lactamase ratio, agonist, 18 h; stronger effect = higher value; percent of dexamethasone control, DMSO zero. A digest of the protocol:
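MMTV-bla HeLa beta-lactamase reporter cells in 1% charcoal/dextran FBS medium, compounds up to 92 uM for 18 h at 37 C, CCF4 readout; normalized to 0.1 uM dexamethasone (100%), EC50 and efficacy from Hill fits.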

For assay [2] the target is unchanged. The assay is described as follows: qHTS assay for small molecule antagonists of glucocorticoid receptor signaling (AID 588533; active means well fitted inhibition curve with a large enough effect in the signal ratio, with a control signal flat, not every such curve was filed as active; the % refers to the signal ratio; further: on the % scale 0 is the no-effect control and ±100 the full control effect). The note with it: HeLa MMTV-bla, GRE beta-lactamase ratio, antagonist mode, 18 h; series mostly up to 76.8 µM. An outline of the steps:
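Antagonist-mode qHTS: compound titrations added to GRE-bla HeLa cells, then dexamethasone 2 nM final; 18 h, 37 C. CCF4 FRET fluorescence normalized to dexamethasone and DMSO; IC50 from Hill fit.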

Assay [3] is described as follows: qHTS assay for small molecule antagonists of peroxisome proliferator-activated receptor delta signaling (AID 588535; active means well fitted inhibition curve with a large enough effect in the signal ratio, with a control signal flat, not every such curve was filed as active; the % refers to the signal ratio;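 on max response: cells co-treated with a PPAR-delta agonist as stimulator during compound exposure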). The note with it: HEK293T PPARd-UAS-bla, beta-lactamase FRET ratio, 18 h; 460 nm channel. A digest of the protocol: (§1)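 Cells were seeded at 4000 per well in assay medium containing 2% charcoal/dextran FBS and held 5 hrs at 37 C. Compounds were then added for 18 hrs. CCF4 substrate was applied for 2 hrs at room temperature before fluorescence reading.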

For assay [4], the target named is Peroxisome proliferator-activated receptor delta (Homo sapiens) (UniProt Q03181). The assay is described as above. The note with it: HEK293T PPARd-UAS-bla, beta-lactamase FRET ratio, 18 h; series mostly up to 76.7 µM. An outline of the steps:
as §1

Assay [5] deals with Peroxisome proliferator-activated receptor gamma (Homo sapiens) (UniProt P37231). The assay is described as follows: qHTS assay for small molecule agonists of peroxisome proliferator-activated receptor gamma signaling (AID 588536; active means well fitted curve in the direction sought with a large enough effect in the signal ratio, with a control signal flat, not every such curve was filed as active; the % refers to the signal ratio;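 further: 0% = DMSO basal wells and 100% = rosiglitazone at 2 µM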). As to conditions: HEK293 PPARg-UAS-bla, beta-lactamase ratio, 16 h, percent of rosiglitazone response, DMSO as zero; series mostly up to 76.7 µM. A digest of the protocol: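 PPAR-gamma-UAS-bla HEK293 cells in medium with 1% charcoal/dextran-treated FBS were exposed to compounds for 16 h at 37 C. Beta-lactamase activity was read with CCF4 substrate (405 nm excitation, 460/530 nm emission).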
Chain of Peroxisome proliferator-activated receptor gamma (Homo sapiens) (P37231 whole entry, looked up): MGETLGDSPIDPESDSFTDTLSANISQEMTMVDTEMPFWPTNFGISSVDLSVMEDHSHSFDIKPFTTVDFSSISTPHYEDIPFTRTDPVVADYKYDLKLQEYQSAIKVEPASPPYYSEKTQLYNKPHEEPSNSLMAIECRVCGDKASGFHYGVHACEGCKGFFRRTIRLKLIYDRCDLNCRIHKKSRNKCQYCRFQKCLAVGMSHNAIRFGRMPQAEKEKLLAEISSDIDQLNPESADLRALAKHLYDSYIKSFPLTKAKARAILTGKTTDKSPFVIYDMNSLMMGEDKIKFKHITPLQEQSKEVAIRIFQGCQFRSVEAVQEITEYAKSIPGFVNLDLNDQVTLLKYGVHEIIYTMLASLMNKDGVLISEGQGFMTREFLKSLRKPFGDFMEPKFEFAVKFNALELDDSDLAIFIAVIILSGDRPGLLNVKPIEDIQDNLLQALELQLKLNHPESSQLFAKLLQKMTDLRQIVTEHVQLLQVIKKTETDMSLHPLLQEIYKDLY

The target in assay [6] is Vitamin D3 receptor (Homo sapiens) (UniProt P11473). The assay is described as follows: qHTS assay for small molecule antagonists of vitamin D receptor signaling (AID 588541).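 Further: receptor activated by calcitriol during compound treatment; on the % scale 0 is the no-effect control and ±100 the full control effect.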 The note with it: HEK293T VDR-UAS-bla, beta-lactamase ratio, antagonist mode; series mostly up to 76.7 µM. An outline of the steps:
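VDR-UAS-bla HEK293T cells in 2% charcoal-stripped FBS were stimulated with 1-alpha,25-dihydroxyvitamin D3 (3 nM final) plus compound for 16 h at 37 C. The beta-lactamase CCF4 readout was normalized to 50 nM agonist and DMSO, and Hill fits gave IC50.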

Assay [7] shares this target. The experiment in a line: qHTS assay for small molecule agonists of vitamin D receptor signaling (AID 588543).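 Further: 0% = DMSO basal and 100% = reference agonist control.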 As to conditions: HEK293T VDR-UAS-bla, beta-lactamase ratio, 16 h; series mostly up to 76.8 µM. An outline of the steps:
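Measured: β-lactamase reporter activity (CCF4, 405 nm excitation, 460/530 nm emission) in HEK293T VDR-UAS-bla cells after 16 h compound exposure at 37 °C. Normalization against 50 nM 1α,25-dihydroxyvitamin D3 and DMSO; Hill-fit EC50.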

Assay [8] can be described thus: qHTS assay for small molecule agonists of retinoid X receptor alpha signaling (AID 588544).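 On activation: 0% = DMSO basal wells and 100% = reference agonist.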 As to conditions: HEK293T RXRa-UAS-bla, beta-lactamase reporter, 18 h; 530 nm emission.
For assay [9], the target named is Retinoic acid receptor RXR-alpha (Homo sapiens) (UniProt P19793). Described as above. As to conditions: HEK293T RXRa-UAS-bla, beta-lactamase reporter, 18 h; series mostly up to 76.7 µM.
Chain of Retinoic acid receptor RXR-alpha (Homo sapiens) (P19793 whole entry, looked up): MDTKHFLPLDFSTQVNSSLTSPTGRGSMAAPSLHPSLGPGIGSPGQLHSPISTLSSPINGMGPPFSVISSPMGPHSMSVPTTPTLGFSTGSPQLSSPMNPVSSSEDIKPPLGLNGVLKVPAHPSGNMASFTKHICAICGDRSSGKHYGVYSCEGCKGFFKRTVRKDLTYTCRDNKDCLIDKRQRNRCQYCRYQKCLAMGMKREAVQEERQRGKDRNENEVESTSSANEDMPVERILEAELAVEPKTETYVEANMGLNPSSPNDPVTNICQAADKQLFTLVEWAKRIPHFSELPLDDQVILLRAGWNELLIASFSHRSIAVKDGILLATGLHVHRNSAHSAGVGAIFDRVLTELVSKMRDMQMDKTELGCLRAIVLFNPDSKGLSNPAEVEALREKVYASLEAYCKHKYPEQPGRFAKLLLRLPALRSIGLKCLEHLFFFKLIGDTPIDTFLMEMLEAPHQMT
The target in assay [10] is Thyroid hormone receptor beta (Homo sapiens) (UniProt P10828). The assay is described as follows: qHTS assay for small molecule agonists of thyroid hormone receptor beta signaling (AID 588545).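 Further: 0% = DMSO only and 100% = 10 nM T3.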 As to conditions: TR-UAS-bla GripTite HEK 293, beta-lactamase ratio, agonist mode, 18 h, percent of T3 response, DMSO as zero; series mostly up to 76.7 µM. A digest of the protocol: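 TR-UAS-bla GripTite HEK 293 cells (2500/well, medium with 2% charcoal/dextran FBS) were treated in agonist mode for 18 h at 37 C, titrated. Beta-lactamase was read by CCF4 ratio after 2 h; normalized to 10 nM T3 (100%) and DMSO, Hill-fitted for EC50 and efficacy.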
Chain of Thyroid hormone receptor beta (Homo sapiens) (P10828 whole entry, looked up): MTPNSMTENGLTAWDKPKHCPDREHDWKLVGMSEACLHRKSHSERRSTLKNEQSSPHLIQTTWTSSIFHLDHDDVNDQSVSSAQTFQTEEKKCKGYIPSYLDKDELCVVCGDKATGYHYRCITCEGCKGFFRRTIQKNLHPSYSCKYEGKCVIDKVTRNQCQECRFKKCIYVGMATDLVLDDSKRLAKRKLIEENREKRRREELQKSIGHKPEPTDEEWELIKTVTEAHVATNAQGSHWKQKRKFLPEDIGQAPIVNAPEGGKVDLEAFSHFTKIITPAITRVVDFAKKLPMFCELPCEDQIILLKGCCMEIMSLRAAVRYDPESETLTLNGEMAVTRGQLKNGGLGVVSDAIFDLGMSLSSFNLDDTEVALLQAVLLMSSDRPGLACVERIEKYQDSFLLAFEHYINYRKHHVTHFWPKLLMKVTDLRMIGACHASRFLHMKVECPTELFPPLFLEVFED

The nature of assay [11]: qHTS assay for small molecule antagonists of retinoid X receptor alpha signaling (AID 588546; active means well fitted inhibition curve with a large enough effect in the signal ratio, with a control signal flat, not every such curve was filed as active; the % refers to the signal ratio;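 further: cells stimulated with 9-cis-retinoic acid as agonist; on the % scale 0 is the no-effect control and ±100 the full control effect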). The note with it: HEK293T RXRa-UAS-bla, beta-lactamase ratio, antagonist mode; measured here: W530 green channel, cytotoxicity proxy. An outline of the steps: (§2)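 Beta-lactamase reporter inhibition, read as CCF4 fluorescence ratio (ex 405, em 460/530 nm) after 2 h at RT. HEK293T UAS-bla cells, 2500/well, were stimulated with 9-cis-RA at 500 or 100 nM final alongside test compound for 18 h at 37 C.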

For assay [12], the target named is Retinoic acid receptor RXR-alpha (Homo sapiens) (UniProt P19793). The description is as above. As to conditions: HEK293T RXRa-UAS-bla, beta-lactamase ratio, antagonist mode. An outline of the steps:
as §2

Assay [13] deals with Thyroid hormone receptor beta (Homo sapiens) (UniProt P10828). The experiment in a line: qHTS assay for small molecule antagonists of thyroid hormone receptor beta signaling (AID 588547; active means well fitted inhibition curve with a large enough effect in the signal ratio, with a control signal flat, not every such curve was filed as active; the % refers to the signal ratio;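 further: cells stimulated with 0.4 nM T3 agonist during compound exposure; on the % scale 0 is the no-effect control and ±100 the full control effect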). As to conditions: TR-UAS-bla HEK293, beta-lactamase ratio, antagonist mode, 18 h. An outline of the steps:
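TR-UAS-bla GripTite HEK293 cells in 2% charcoal/dextran FBS medium; compounds 0.59 nM to 92 uM with T3 at 0.4nM final, 18 h at 37 C. Beta-lactamase read by CCF4 fluorescence (460/530 nm); Hill fits gave IC50 and efficacy.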

Assay [14] addresses Voltage-gated inwardly rectifying potassium channel KCNH2 (Homo sapiens) (UniProt Q12809). The assay is described as follows: qHTS Assay for Small Molecule Inhibitors of the Human hERG Channel Activity (AID 588834; active means well fitted curve in the direction sought with a large enough effect; an effect the other way counts as inactive or inconclusive;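 further: top concentration of the series differs between compounds; on the % scale 0 is the no-effect control and ±100 the full control effect; lower thallium flux fluorescence means stronger hERG block; nearly all actives have a fitted effect of over 50% in size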). As to conditions: U2OS BacMam hERG, FluxOR thallium flux fluorescence; series mostly up to 46.1 µM. An outline of the steps: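 Blockade is seen as reduced FluxOR thallium-flux fluorescence in U2OS cells expressing hERG from a BacMam construct, in Opti-MEM with 2% FCS. Concentration-response data fitted to the Hill equation for AC50.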

Assay [15] deals with Luciferin 4-monooxygenase (Photinus pyralis) (UniProt P08659). The experiment in a line: Biochemical firefly luciferase enzyme assay for NPC (AID 624030; active means well fitted curve in the direction sought with a large enough effect; an effect the other way counts as inactive or inconclusive;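 further: purified P. pyralis luciferase at 10 nM with luciferin and ATP substrate; 0% = DMSO and -100% = full luciferase inhibition by PTC124 control; nearly all actives have a fitted effect of over 70% in size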). The note with it: purified P. pyralis luciferase, luminescence, 5 min; series mostly up to 58.6 µM. An outline of the steps:
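Purified P. pyralis luciferase at 10 nM in 50 mM Tris Acetate (final), luminescence read within 5 minutes of enzyme addition to compounds. Activity normalised to PTC124 versus DMSO; concentration-response curves classed by r2, magnitude and activity.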

Assay [16] can be described thus: S16 Schwann cell viability assay (CellTiter-Glo assay) (AID 624031; active means well fitted curve in the direction sought with a large enough effect; an effect the other way counts as inactive or inconclusive;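 further: cellular ATP luminescence as a viability measure; plate controls were DMSO-treated cells for no effect and cell-free wells for full effect; nearly all actives have a fitted effect of over 70% in size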). As to conditions: S16 rat Schwann cells viability, 24 h; series mostly up to 57.5 µM. A digest of the protocol: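 Native S16 rat Schwann cells, 500-750 cells/well in DMEM with 10% FBS, dosed with compound after overnight culture and incubated 24h at 37 degree Celsius/5% CO2. Viability by CellTiter-Glo luminescence; % activity normalized to no-cell wells and DMSO-treated cells.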

The target of assay [17] is Estrogen receptor (Homo sapiens) (UniProt P03372). The assay is described as follows: qHTS assay for small molecule agonists of estrogen receptor alpha signaling (AID 588514).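 Further: 0% = vehicle only and 100% = reference agonist; nearly all actives have a fitted effect of over 70% in size.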 As to conditions: ER-alpha-UAS-bla HEK293, beta-lactamase ratio, 18 h, percent of full estradiol response, vehicle zero; series mostly up to 76.8 µM. A digest of the protocol:
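Reporter-gene assay. […] controls beta-lactamase in HEK 293 GripTite cells; after 18 hrs with compound, CCF4 substrate is added for 2 hrs and fluorescence is read.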

Assay [18] has as its target Androgen receptor (Homo sapiens) (UniProt P10275). The experiment in a line: qHTS assay for small molecule agonists of androgen receptor signaling (AID 588515; active means well fitted curve in the direction sought with a large enough effect in the signal ratio, with a control signal flat; the % refers to the signal ratio; further: on the % scale 0 is the no-effect control and ±100 the full control effect). The note with it: AR-UAS-bla HEK293, beta-lactamase ratio, agonist 16 h; stronger effect = higher value. An outline of the steps: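 EC50 and efficacy came from Hill fits of titrations (up to 92 uM) normalized to 30 nM R1881 as 100% and DMSO as 0%. Compound exposure was 16 h at 37 C on AR-UAS-bla HEK293 cells, with a 405/460/530 nm CCF4 fluorescence read.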

The target is the same in assay [19]. The assay is described as follows: qHTS assay for small molecule antagonists of androgen receptor signaling (AID 588516; active means well fitted curve in the direction sought with a large enough effect in the signal ratio, with a control signal flat, not every such curve was filed as active; the % refers to the signal ratio; further: on the % scale 0 is the no-effect control and ±100 the full control effect). The note with it: AR-UAS-bla HEK293, beta-lactamase ratio, antagonist mode, 16 h; series mostly up to 76.8 µM. A digest of the protocol: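 Compounds tested in titration against 10 nM R1881 in AR-responsive bla reporter HEK 293 cells; CCF4 fluorescence (460/530 nm) after 16 h exposure gave IC50 and efficacy.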

Chain of Voltage-gated inwardly rectifying potassium channel KCNH2 (Homo sapiens) (Q12809 whole entry, looked up): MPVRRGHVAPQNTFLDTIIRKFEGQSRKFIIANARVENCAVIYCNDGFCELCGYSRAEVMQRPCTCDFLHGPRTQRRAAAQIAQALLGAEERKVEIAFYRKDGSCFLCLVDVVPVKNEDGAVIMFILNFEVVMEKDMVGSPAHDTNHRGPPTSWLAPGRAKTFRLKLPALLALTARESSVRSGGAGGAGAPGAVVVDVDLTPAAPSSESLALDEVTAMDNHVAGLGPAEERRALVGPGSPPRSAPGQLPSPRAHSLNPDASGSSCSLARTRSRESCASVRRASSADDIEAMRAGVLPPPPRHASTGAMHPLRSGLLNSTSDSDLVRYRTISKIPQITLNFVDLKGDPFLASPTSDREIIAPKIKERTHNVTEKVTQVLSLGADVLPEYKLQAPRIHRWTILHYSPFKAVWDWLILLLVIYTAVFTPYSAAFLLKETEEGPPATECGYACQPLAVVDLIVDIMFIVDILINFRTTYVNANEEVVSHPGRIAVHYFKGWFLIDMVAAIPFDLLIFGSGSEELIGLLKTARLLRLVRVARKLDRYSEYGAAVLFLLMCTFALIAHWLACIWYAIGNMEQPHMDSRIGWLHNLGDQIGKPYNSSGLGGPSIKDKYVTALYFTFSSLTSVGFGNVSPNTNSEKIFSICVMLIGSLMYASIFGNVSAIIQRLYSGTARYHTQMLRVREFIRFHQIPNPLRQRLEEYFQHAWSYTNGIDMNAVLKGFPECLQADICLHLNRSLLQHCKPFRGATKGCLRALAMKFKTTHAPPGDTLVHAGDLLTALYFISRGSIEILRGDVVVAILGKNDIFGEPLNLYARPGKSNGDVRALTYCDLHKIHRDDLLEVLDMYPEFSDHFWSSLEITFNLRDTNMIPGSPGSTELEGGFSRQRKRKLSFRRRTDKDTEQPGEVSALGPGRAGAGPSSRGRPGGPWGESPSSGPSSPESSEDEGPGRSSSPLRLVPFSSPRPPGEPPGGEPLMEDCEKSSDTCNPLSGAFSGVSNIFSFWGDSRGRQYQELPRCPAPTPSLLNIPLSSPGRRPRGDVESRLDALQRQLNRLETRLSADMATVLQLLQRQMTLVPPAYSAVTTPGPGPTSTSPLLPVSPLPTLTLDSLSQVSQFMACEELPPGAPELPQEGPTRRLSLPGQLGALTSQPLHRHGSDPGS
Chain of Glucocorticoid receptor (Homo sapiens) (P04150 whole entry, looked up): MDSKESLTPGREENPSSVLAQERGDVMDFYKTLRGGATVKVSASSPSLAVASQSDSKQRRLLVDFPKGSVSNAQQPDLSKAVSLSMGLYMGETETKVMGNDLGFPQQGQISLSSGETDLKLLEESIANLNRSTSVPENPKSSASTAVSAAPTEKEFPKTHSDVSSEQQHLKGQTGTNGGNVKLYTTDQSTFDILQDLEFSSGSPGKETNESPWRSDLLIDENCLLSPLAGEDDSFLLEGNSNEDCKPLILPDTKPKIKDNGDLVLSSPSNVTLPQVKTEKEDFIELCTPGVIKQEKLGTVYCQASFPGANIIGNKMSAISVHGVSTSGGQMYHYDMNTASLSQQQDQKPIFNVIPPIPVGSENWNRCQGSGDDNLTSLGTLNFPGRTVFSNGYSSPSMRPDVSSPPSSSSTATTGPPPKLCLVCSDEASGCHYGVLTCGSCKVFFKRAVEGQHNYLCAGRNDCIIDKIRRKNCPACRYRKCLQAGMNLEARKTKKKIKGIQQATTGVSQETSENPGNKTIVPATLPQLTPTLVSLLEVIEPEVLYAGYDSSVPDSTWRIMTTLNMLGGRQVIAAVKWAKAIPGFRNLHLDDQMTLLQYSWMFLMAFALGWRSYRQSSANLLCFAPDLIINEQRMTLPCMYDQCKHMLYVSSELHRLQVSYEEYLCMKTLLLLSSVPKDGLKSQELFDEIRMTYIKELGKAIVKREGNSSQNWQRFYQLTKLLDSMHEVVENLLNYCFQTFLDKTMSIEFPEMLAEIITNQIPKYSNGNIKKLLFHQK
Chain of Peroxisome proliferator-activated receptor delta (Homo sapiens) (Q03181 whole entry, looked up): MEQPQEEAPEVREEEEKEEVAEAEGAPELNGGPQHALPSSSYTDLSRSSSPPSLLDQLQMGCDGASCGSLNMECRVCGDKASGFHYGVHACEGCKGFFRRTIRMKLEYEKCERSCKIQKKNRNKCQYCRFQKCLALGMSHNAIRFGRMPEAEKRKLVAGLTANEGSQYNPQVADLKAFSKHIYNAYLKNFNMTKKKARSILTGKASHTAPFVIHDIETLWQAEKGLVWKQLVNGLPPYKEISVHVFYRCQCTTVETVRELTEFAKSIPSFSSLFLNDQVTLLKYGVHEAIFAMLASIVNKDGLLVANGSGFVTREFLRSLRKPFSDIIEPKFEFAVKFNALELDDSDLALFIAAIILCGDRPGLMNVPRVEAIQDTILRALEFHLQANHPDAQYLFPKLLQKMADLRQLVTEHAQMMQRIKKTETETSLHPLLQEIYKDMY
Chain of Vitamin D3 receptor (Homo sapiens) (P11473 whole entry, looked up): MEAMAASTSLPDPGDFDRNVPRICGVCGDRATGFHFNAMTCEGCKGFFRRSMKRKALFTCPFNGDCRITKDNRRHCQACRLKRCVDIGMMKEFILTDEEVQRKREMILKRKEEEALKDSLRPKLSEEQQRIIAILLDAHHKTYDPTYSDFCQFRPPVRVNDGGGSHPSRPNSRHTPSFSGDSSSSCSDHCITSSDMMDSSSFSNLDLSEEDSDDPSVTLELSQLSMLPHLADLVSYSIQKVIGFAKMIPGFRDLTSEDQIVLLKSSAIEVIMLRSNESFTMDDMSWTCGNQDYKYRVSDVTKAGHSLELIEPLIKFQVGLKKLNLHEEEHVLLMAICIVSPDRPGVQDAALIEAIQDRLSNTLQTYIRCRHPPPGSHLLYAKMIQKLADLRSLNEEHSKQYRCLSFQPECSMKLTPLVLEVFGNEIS
Chain of Luciferin 4-monooxygenase (Photinus pyralis) (P08659 whole entry, looked up): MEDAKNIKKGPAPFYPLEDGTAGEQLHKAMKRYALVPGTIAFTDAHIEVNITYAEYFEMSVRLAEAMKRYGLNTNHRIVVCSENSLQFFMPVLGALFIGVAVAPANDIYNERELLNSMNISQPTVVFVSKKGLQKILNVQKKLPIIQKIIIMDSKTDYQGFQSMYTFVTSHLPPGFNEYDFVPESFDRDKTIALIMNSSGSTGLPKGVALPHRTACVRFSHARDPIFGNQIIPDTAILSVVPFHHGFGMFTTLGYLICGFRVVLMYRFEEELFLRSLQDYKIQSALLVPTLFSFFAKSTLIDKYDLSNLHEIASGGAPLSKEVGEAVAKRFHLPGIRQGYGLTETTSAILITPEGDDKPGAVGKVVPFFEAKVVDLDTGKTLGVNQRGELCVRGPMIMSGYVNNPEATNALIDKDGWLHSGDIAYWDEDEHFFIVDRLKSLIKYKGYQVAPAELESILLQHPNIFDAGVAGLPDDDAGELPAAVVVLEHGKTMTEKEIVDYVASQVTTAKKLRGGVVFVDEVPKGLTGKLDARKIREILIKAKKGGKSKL

As to `O=C(c1ccccc1)C(O)c1ccccc1` (stereo unspecified), the activation in assay [1] is 2.68% (inactive) and -5.31% (inactive). In addition, the outcome in [2], in assay [4], in assay [5], in assay [6], in assay [7] and in assay [9] was inactive. Besides, the result in assay [10] and in assay [16] was inactive. Moreover, the max response in assay [3] is -5.59% and -16%; in [8] it was 1.82% and 5.17%; in [11], -8.34%; in assay [12] it was 0.509% (inactive). Also, the activity change % (negative = inhibition) in [13] is 7.64% (inactive) and -3.28% (inactive). Further, the Potency result in [14] and in assay [15] was “inactive” throughout.
As to `Cc1cc(O)cc(C)c1Cl`, the outcome in [2], in assay [4], in [5], in assay [9], in assay [10] and in assay [16] was inactive. Moreover, the max response in assay [3] was 24.1%; in assay [8] it was -3.04%; in assay [11] it was -7.57%; in assay [12], 1.2% (inactive). Further, the activity change % (negative = inhibition) in assay [13] is 6.71% (inactive). For the same compound, the Potency result in assay [14] and in assay [15] was “inactive” in each case.
On to `CC[N+](CC)(CC(=O)Nc1c(C)cccc1C)Cc1ccccc1`, for which the outcome in assay [17], in [5], in assay [6], in assay [7], in [9] and in assay [16] was inactive. Moreover, the max response was -1.28% in assay [8], -13% in assay [11] and -2.97% (inactive) in [12]. The Potency result in [14] and in [15] was “inactive” throughout.
Consider `COc1ccc(O)cc1`, for which the results for the activation in assay [18] and in assay [1] were -4.19% (inactive) and -2.84% (inactive), respectively. The outcome in assay [19], in [2], in [4], in [6], in assay [7] and in assay [9] was inactive. The result in assay [10] and in assay [16] was inactive. Besides, the max response is 3.48% in [3], -5.99% in assay [8], -9.24% in assay [11] and -8.57% (inactive) in assay [12]. Further, the Potency entry in assay [14] and in [15] was “inactive” each time.
